A selection: hits, their analogues and other compounds. The true share with any hit is near 3.2%.
GLP-1R agonist: qHTS of GLP-1 Receptor Agonists | actives 0.007% (n = 380,000) | Potency, µM (highest dose often 45.6 µM), for inactives: at the top dose activation, actives largely listed as activators | AID 624172, 2012 | Glucagon-like peptide 1 receptor (Homo sapiens), P43220 | HEK293 GLP-1R CRE-luciferase, luminescence, 4-6 h; cells express a hypersensitive GLP-1R form; further: % of control where 0% means no effect
GLP1R inv ag: qHTS of GLP-1 Receptor Inverse Agonists (Inhibition Mode); actives 1.6% (n = 410,000); Potency, µM (doses to about 38.3 µM), for the others: at the top dose activity change, negative = inhibition, actives largely listed as inhibitors; Glucagon-like peptide 1 receptor (Homo sapiens), P43220; HEK293 GLP-1R CRE-luciferase, luminescence, 24 h; GLP-1R form is constitutively active; further: on the % scale 0 is the no-effect control and ±100 the full control effect; nearly all actives have a fitted effect of over 55% in size
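HEK293 cells stably co-expressing constitutively active GLP-1R and a cAMP-responsive luciferase reporter were seeded in DMEM with 10% Nu serum, given compounds after 12 h, and incubated 24 h at 37 deg C. Luminescence was then read.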
HEK293 tox: qHTS of GLP-1 Receptor Inverse Agonists: Cytotox Screen; actives 0.13% (n = 410,000); HEK293 cAMP-luciferase reporter cells, luminescence, 24 h; Potency, µM (series often up to 38.3 µM), inactives show at the highest dose activity change, negative = inhibition, usual class: inhibitors;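 further: loss of luciferase light is scored as toxicity; on the % scale 0 is the no-effect control and ±100 the full control effect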
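Quantitative HTS format, 1536 wells, 200 cells/uL seeded. Compounds: 23 nL, 24 h, 37 °C. Detection: luciferase reagent, luminescence at 12 min RT; decreased signal taken as cytotoxic.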
ClpP mod: qHTS Assay for Activators of ClpP; Potency, µM (top dose mostly 57.5 µM), for the others: at the highest dose activity change, negative = active; ATP-dependent Clp protease proteolytic subunit (Bacillus subtilis (strain 168)), P80244; actives 1.9% (n = 340,000); purified B. subtilis ClpP, FRET peptide cleavage, 20 min; AID 651965, 2013; active means well fitted falling curve with a large enough effect; inconclusive means small, poorly fitted or top-dose-only effect; inactive means no such curve, though single readings can be large or run the other way; further: the source files actives as falling curves though it sought activators and does not explain the sign; nearly all actives have a fitted effect of over 65% in size
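Buffer: 100 mM Tris/HCl pH8, 100 mM KCl, 0.05% low protease BSA, 2.5% glycerol, 0.01% Tween-20. ClpP 10 microg/mL final; 20 min RT; delta FRET normalized to ADEP and DMSO controls.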
Starred values were filed as active, the others as inactive; [ ] = remark or other dose. Unless noted, the call rests on the fitted dose curve; in most records, active means well fitted curve in the direction sought with a large enough effect; inconclusive means small, poorly fitted or top-dose-only effect, or another doubt; inactive means no such curve, though single readings can be large; an effect the other way counts as inactive or inconclusive. Potency means the concentration at half of the fitted maximal effect.

Screening CCOC(=O)C(=O)Nc1c(C(=O)Nc2cccc(F)c2)oc2ccccc12 returned GLP-1R agonist 2%, GLP1R inv ag 10%, HEK293 tox -1% and ClpP mod -1%.
CCS(=O)(=O)c1ncc(N(Cc2ccco2)Cc2ccccc2F)c(C(=O)Nc2cccc(Cl)c2)n1 was read as GLP1R inv ag 8.9µM*, HEK293 tox 11% and ClpP mod -3%.
For CCN1CCN(C(=S)Nc2cc(C(=O)OC)ccc2C(=O)OC)CC1 the results were GLP-1R agonist 2%, GLP1R inv ag 13%, HEK293 tox 19% and ClpP mod -29%.
Screening COc1ccc2oc(C(=O)OC(C)C(=O)N3CCC(C)CC3)c(C)c2c1 (centres undefined) returned GLP-1R agonist 2%, GLP1R inv ag inconclusive, HEK293 tox -4% and ClpP mod 25µM*.
CC(=O)c1ccccc1Oc1cc(NN2CCCCC2)c([N+](=O)[O-])cc1[N+](=O)[O-] was read as GLP-1R agonist -5%, GLP1R inv ag inconclusive, HEK293 tox 0% and ClpP mod -1%.
Cc1ccc(N(Cc2ccccc2)C(=O)c2cccc(F)c2)cc1 was read as GLP-1R agonist 14%, GLP1R inv ag inconclusive, HEK293 tox -6% and ClpP mod -1%.
`CCCCC(=O)Nc1c(O)c2ccccc2[nH]c1=O` gave GLP-1R agonist -1%, GLP1R inv ag 14%, HEK293 tox -5% and ClpP mod inconclusive.
Screening Cc1ccc(SCCCCN2CCNCC2)cc1 returned GLP-1R agonist -3%, GLP1R inv ag 2.8µM*, HEK293 tox 1% and ClpP mod -1%.
`Cc1ccc(Nc2c(-c3c[nH]c4ccccc34)nc3cc(C)ccn23)cc1` gave GLP1R inv ag inconclusive, HEK293 tox -10% and ClpP mod 28µM*.
`Cc1cc(OCC(=O)NC2CC(C)(C)NC(C)(C)C2)c(C)cc1Br` gave GLP-1R agonist 0%, GLP1R inv ag 4.5µM*, HEK293 tox 12% and ClpP mod 0%.
CCN(CC)S(=O)(=O)c1cccc(C(=O)N[C@H](C(=O)NCc2ccc(Cl)cc2)C(C)C)c1 was read as GLP-1R agonist -2%, GLP1R inv ag 13µM*, HEK293 tox 5% and ClpP mod -3%.
`Cc1nn(Cc2cccc(C(=O)NC3CCCCC3)c2)c(C)c1Cl` gave GLP-1R agonist 2%, GLP1R inv ag 10µM*, HEK293 tox 14% and ClpP mod -2%.
For Cc1ccc(NC(=O)Cn2cc(C(=O)c3ccco3)c3ccccc32)cc1C the results were GLP1R inv ag inconclusive, HEK293 tox -9% and ClpP mod 19%.
`CCOc1ccc(N=C(C)Nc2ccc(OCC)cc2)cc1` gave GLP-1R agonist -4%.
`O=C(NCc1cnc2ccccn12)C1CCC(=O)N(Cc2cccc(F)c2)C1` (centres undefined) gave GLP-1R agonist -2%, GLP1R inv ag 34%, HEK293 tox 1% and ClpP mod 16µM*.
Cn1cc(CN(C(=O)Nc2ccccc2)C2CCCCC2)c2ccccc21 was read as GLP-1R agonist -4%, GLP1R inv ag 10µM*, HEK293 tox inconclusive and ClpP mod -27%.
`CCCCCCn1c(C)nc2c(c1=O)c1nc3ccccc3nc1n2/N=C/c1ccco1` gave GLP-1R agonist -5%, GLP1R inv ag 0%, HEK293 tox -29% and ClpP mod -7%.
Cc1nc2ccccn2c(=O)c1NC(=O)c1ccccc1Cl was read as GLP1R inv ag 12%, HEK293 tox -12% and ClpP mod -6%.
For Cc1ccc(-n2nc(CO)c(C(=O)NCc3cccnc3)n2)cc1 the results were GLP1R inv ag -10%, HEK293 tox -15% and ClpP mod 7.9µM*.
`CCOc1ccc(C(=O)Nc2c(C(=O)Nc3ccccc3F)oc3ccccc23)cc1OCC` gave GLP-1R agonist 0%, GLP1R inv ag -3%, HEK293 tox 4% and ClpP mod -3%.
O=C(O)c1cc(Cl)c2ccccc2c1O was read as GLP-1R agonist -6%, GLP1R inv ag inconclusive, HEK293 tox -12% and ClpP mod 28µM*.
For COc1ccc(NS(=O)(=O)c2ccc(NC(C)=O)cc2)c(OC)c1 the results were GLP-1R agonist 2%, GLP1R inv ag inconclusive and HEK293 tox -18%.
COc1cc(Nc2nc3c(S(=O)(=O)c4cccc(Cl)c4)nnn3c3ccsc23)cc(OC)c1 was read as GLP1R inv ag 15%, HEK293 tox 5% and ClpP mod inconclusive.
For CCC(Sc1nnc2c(n1)[nH]c1ccccc12)C(=O)Nc1ccccc1OC (centres undefined) the results were GLP1R inv ag 19%, HEK293 tox -13% and ClpP mod 0%.
O=C(C[C@H]1C[C@H](C(=O)N2CCOCC2)[C@@]2(CCC3CCCC3)c3[nH]c4cc(-c5ccco5)ccc4c3CCN2C1=O)NCCC1=CCCCC1 was read as GLP-1R agonist -1%, GLP1R inv ag 10µM*, HEK293 tox -15% and ClpP mod 4%.
Cc1ccc(S(=O)(=O)N2CCN(c3ncnc4scc(-c5ccc(F)cc5)c34)CC2)cc1 was read as GLP-1R agonist 19%, GLP1R inv ag 1% and HEK293 tox 7%.
Screening CC12CCC(c3nnc(SCc4ccc(Cl)cc4)nc31)C2(C)C (centres undefined) returned GLP-1R agonist -1%, GLP1R inv ag inconclusive, HEK293 tox 3% and ClpP mod 20µM*.
Screening Cc1ccc(-c2cc(C(=O)NCCc3ccccc3)c3c(-c4ccc(C)cc4)[nH]nc3n2)cc1 returned GLP1R inv ag 1%, HEK293 tox -5% and ClpP mod 4%.
For COc1ccc2cc3cc(C(=O)NCc4ccc5c(c4)OCO5)oc3nc2c1 the results were GLP-1R agonist -2%, GLP1R inv ag 47%, HEK293 tox -12% and ClpP mod 14µM*.
For COc1ccc(NC(=O)c2ccc3c(=O)n(-c4ccc(OC)cc4OC)c(=S)[nH]c3c2)c(OC)c1 the results were GLP-1R agonist -4%, GLP1R inv ag 1%[7.66 µM], HEK293 tox 2%[7.66 µM] and ClpP mod 1%.
`CCOc1ccc(CCNC(=O)CCc2nc(-c3ccc(OC)cc3)no2)cc1OCC` gave GLP-1R agonist -3%, GLP1R inv ag -3%, HEK293 tox 18% and ClpP mod 25µM*.
`COCCNC(=O)CC(NS(=O)(=O)c1ccc(NC(C)=O)cc1)C(C)C` (centres undefined) gave GLP-1R agonist -19%, GLP1R inv ag -14%, HEK293 tox -16% and ClpP mod 32µM*.
COc1ccc(-c2[nH]c(-c3ccc(F)cc3)nc2SCC(=O)NC2CCCC2)cc1 was read as GLP-1R agonist 4%, GLP1R inv ag 7.9µM*, HEK293 tox -20% and ClpP mod 5%.

From PubChem
